# Compound activity: PubChem BioAssay, National Center for Advancing Translational Sciences (NCATS)
# GALK inh = galactokinase (human) inhibition. P51570. Purified GALK, Kinase-Glo residual ATP luminescence. Potency, µM (titrated, usually from 57.5 µM), for inactives: at the top dose activity change, negative = inhibition, actives largely listed as inhibitors. 270,000 tested, 0.007% active. AID 1868; also: potency is read from the fitted curve at half-maximal effect; % is scaled to controls: 0 for no effect and ±100 for the full control effect
#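 Human GALK (5 nM) with 35 uM ATP and 100 uM galactose in 20 mM HEPES pH 8.0, 5 mM MgCl2, 60 mM NaCl, 1 mM DTT, 0.01% BSA. After 1 h at room temperature, leftover ATP was read by Kinase-Glo Plus luminescence.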
# Tb PFK block = T. brucei PFK enzyme inhibition; T. brucei PFK, ADP-Glo luminescence; Potency, µM (highest dose often 57.5 µM), for inactives: top-dose activity, negative = inhibition, usual class: inhibitors; 330,000 tested, 0.17% active; AID 485367;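 also: potency is read from the fitted curve at half-maximal effect; 0% = uninhibited 1x PFK enzyme wells and -100% = no-enzyme wells; nearly all actives have a fitted effect of over 60% in size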
# Target sequence (O15648 whole entry, looked up): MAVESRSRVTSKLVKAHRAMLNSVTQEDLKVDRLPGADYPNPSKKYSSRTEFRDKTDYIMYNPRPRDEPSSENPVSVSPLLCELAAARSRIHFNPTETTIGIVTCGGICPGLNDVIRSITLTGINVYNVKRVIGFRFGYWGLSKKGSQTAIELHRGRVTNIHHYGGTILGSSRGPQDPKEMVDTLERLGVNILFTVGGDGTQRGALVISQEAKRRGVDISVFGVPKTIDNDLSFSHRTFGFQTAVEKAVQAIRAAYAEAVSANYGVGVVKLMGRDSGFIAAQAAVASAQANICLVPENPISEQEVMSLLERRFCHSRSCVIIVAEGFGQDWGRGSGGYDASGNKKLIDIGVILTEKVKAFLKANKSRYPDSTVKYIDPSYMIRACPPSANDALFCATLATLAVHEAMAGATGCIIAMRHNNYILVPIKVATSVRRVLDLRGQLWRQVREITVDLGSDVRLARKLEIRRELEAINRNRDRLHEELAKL
#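 ADP-Glo luminescence quantified ADP after 45 min at room temperature, with 1.25 nM T. brucei PFK, 0.1 mM ATP and 0.5 mM fructose-6-phosphate in pH 8.0 TEA buffer. qHTS titrations up to 57 µM; curves classified by quality.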
# PKM2 activator = increases activity of human pyruvate kinase M2. 260,000 tested, 0.34% active. P14618. Potency, µM (series often up to 57.5 µM), for inactives: top-dose activation, most hits filed as activators. purified PKM2, Kinase-Glo ATP luminescence, activation; response scale: 0% is enzyme alone, no compound; also: potency is read from the fitted curve at half-maximal effect; % is scaled to controls: 0 for no effect and ±100 for the full control effect; nearly all actives have a fitted effect of over 55% in size
#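 ATP formation by purified human PK-M2, quantified via coupled luciferase luminescence after 1 h at room temperature with 0.1 mM ADP and 0.5 mM PEP final.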
# KinaseGlo FLuc = blocks Kinase-Glo luciferase, a counter-screen artifact; Q27757; Kinase-Glo luciferase, ATP luminescence, 8 min; Potency, µM (series often up to 38.3 µM), inactives show at the top dose activity change, negative = inhibition, most hits filed as inhibitors; 200,000 tested, 0.28% active; also: potency is read from the fitted curve at half-maximal effect; % is scaled to controls: 0 for no effect and ±100 for the full control effect; nearly all actives have a fitted effect of over 60% in size
#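 Recombinant Kinase-Glo luciferase, 10 uM ATP (linear range), luciferin; imidazole pH 7.2 / KCl / MgCl2 / Tween / BSA buffer; 8 min RT; luminescence.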
# CBFb-RUNX1 inh = blocks binding between human CBF-beta and RUNX1 | AlphaScreen CBFb-His/RUNX1-biotin binding, biochemical | 230,000 tested, under 10 active | Potency, µM (titrated, usually from 59.8 µM), for the others: at the top dose activity, negative = inhibition, most hits filed as inhibitors | AID 1477; also: % of control where 0% means no effect
#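 Compounds were screened at multiple concentrations against a preformed CBF-beta(His)/RUNX1(biotin) complex (30 nM of each) for 15 min at room temperature, followed by 90 min with nickel and streptavidin beads and AlphaScreen reading.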
# * = called active by the depositor; ? = inconclusive; · = no result shown; [ ] = remark or other dose. This is a sample that favours compounds with a hit; in the whole collection about 0.56% have one here. Calls follow the shape of the dose curve; as a rule, active = well fitted curve in the direction sought with a large enough effect; inconclusive = small, poorly fitted or top-dose-only effect, or another doubt; inactive = no such curve, though single readings can be large; an effect the other way counts as inactive or inconclusive.
SMILES,GALK inh,Tb PFK block,PKM2 activator,KinaseGlo FLuc,CBFb-RUNX1 inh
O=C1NC(=O)N(Cc2ccco2)C(=O)/C1=C/C=C/c1ccco1,-1.6%,30.1µM*,-11.0%,·,·
CCn1nc(-c2ccccc2)nc2c(=O)n(C)c(=O)nc1-2,0.891µM*,-7.3%,2.7%,-3.7%,·
O=c1[nH]c(=O)n(Cc2ccco2)c(O)c1C=NCc1cccs1,2.3%,·,28.2µM*,-4.4%,-6.0%
COc1ccc(OC)c(CN2CCCC(C(=O)c3sccc3C)C2)c1 (stereo unspecified),3.6%,-2.6%,1.3%,·,2.6%
CC(=O)Nc1ccccc1C(=O)OCC(=O)c1ccc2ccccc2c1,-1.6%,2.9%,-3.2%,-0.8%,0.8%
O=C1NC(=O)C(=Cc2coc3ccc(O)cc3c2=O)C(=O)N1,·,-13.6%,31.6µM*,·,-0.1%
CCOC(=O)C1(CCc2ccccc2)CCN(Cc2cccc3c2OCO3)CC1,6.4%,0.2%,31.6µM*,·,10.5%
O=C1NC(=O)N(c2ccc3c(c2)OCO3)C(=O)/C1=C/c1cccs1,-1.3%,13.2%,11.2µM*,8.4%,-23.9%
COc1ccc(C(=O)CN2CCCCC2)cc1,10.6%,-6.0%,-1.2%,-1.3%,5.2%
O=NN(CCO)CCO,·,·,·,·,6.2%[21.7 µM]
Nc1ccccc1C(=O)OCC(=O)c1ccc2c(c1)OCCO2,10.9%,-26.0%,-1.6%,11.2µM*,-15.1%
NNC(=O)c1ccc(Cl)cc1,0.5%,-3.8%,-13.1%,2.5%,3.2%
Cc1ccc(-n2sc3ccccc3c2=O)cc1,-1.5%,9.53µM*,-63.1%,-12.6%,-3.4%
COC(=O)[C@]1(C)CC[C@@]2(C)CC[C@@]3(C)C4=CC=C5C(=CC(=O)C(O)=C5C)[C@@]4(C)CC[C@@]3(C)C2C1 (stereo partly specified),·,·,·,-10.8%,9.0%
O=c1c2ccccc2[se]n1-c1ccccc1,0.7%,4.78µM*,-84.5%,10µM*,?
COCCCNC(=O)c1c(N)n(Cc2ccco2)c2nc3ccccc3nc12,-2.1%,-5.4%,25.1µM*,·,?
CCOC(=O)c1c(-n2c(C)cc(/C=C3\C(=O)NC(=O)N(C)C3=O)c2C)sc2c1CCCC2,1.0%,0.1%,15.8µM*,-1.0%,-1.3%
O=C(O)CC1OCC=C2CN3CCC45C6=CC(=O)C(=O)C([N+](=O)[O-])=C6NC4C1C2CC35 (stereo unspecified),10µM*,-16.7%,2.3%,·,-18.1%
O=C1NC(=O)C(=Cc2ccc(Sc3ccccc3)o2)C(=O)N1,2.9%,-2.1%,20µM*,·,1.3%
O=C1C(=O)c2ccccc2-c2ccccc21,3.16µM*,5.7%,7.1%,16.9%,-18.6%
C[C@@H]1C[C@@H]2[C@H]([C@H]3C=C(COC(=O)c4ccccc4)[C@@H](O)[C@]4(O)[C@@H](O)C(OC(=O)c5ccccc5)=C[C@@]14C3=O)C2(C)C,·,·,·,·,11.8%
CCOc1ccccc1OCC(=O)Nc1ccc(Cl)cc1C(=O)c1ccccc1,·,-2.0%,-0.7%,-0.8%,?
CNC(=O)Oc1cccc(-c2cn3cc(Cl)ccc3n2)c1,·,-16.8%,-54.8%,10µM*,19.8%
O=C(O)CCCC[C@@H]1SC[C@H]2NC(=O)N[C@@H]12,·,·,·,1.5%,12.6µM*
O=C(Nc1cccc(F)c1)N1CCCC2(CCN(C(=O)Oc3ccccc3)CC2)C1,·,·,·,-2.5%,·
SMILES,GALK inh,Tb PFK block,PKM2 activator,KinaseGlo FLuc,CBFb-RUNX1 inh
CNC(=O)c1cccn(Cc2cccc(C(F)(F)F)c2)c1=O,5.8%,-10.0%,9.9%,-2.0%,29.8%
CN(C)c1ccc(/C=C/C=C2/C(=O)NC(=O)N(c3ccccc3)C2=O)cc1,17.4%,?,-56.2%,14.1µM*,-1.7%
CCCCn1c(=O)c(C(=O)NCc2ccncc2)c(O)c2ccccc21,3.0%,-1.9%,4.3%,5.3%,-0.9%
NCCc1c[nH]c2ccc(O)cc12,·,·,·,2.1%[39.9 µM],-5.3%
O=C(O)[C@@H](O)[C@@H](O)C1[O][Sb][O][C@@H]1CO (stereo partly specified),·,·,·,-0.6%[7.66 µM],·
O=C(Oc1ccc(S(=O)(=O)F)cc1F)c1ccccc1Cl,·,·,·,-1.1%[7.66 µM],·
